# An excerpt weighted towards active compounds, which were near 8.6% of everything screened.
# Lassa entry: qHTS for Inhibitors of binding or entry into cells for Lassa Virus. Lassa virus pseudotyped entry inhibition, cell-based qHTS. Potency, µM (series often up to 49.2 µM), inactives show at the highest dose activity change, negative = inhibition, actives largely listed as inhibitors. 4.1% of 18,000 active
# Marburg entry: qHTS for Inhibitors of binding or entry into cells for Marburg Virus | Marburg virus pseudotype entry/binding inhibition, cell-based | Potency, µM (top dose mostly 49.2 µM), inactives show top-dose activity change, negative = inhibition, usual class: inhibitors | 6.5% of 18,000 active
# * = called active by the depositor; ? = inconclusive; . = no result shown; ! = not active in a repeat; [ ] = dose if it differs, or a comment. Calls come from the whole dose curve; tested in HEK293 cells. % is set by controls: 0 for no effect and ±100 for the full control effect; potency is the fitted concentration of half-maximal effect.
SMILES,Lassa entry,Marburg entry
CC(O)(COc1ccccc1)c1ccc2c(c1)CN(Cc1cccc3cccnc13)CCO2 (stereo not drawn),-27.9%,-7.0%
CCCCCCCCCCCCCCCC(=O)OCCC1CCN(CCCN2c3ccccc3Sc3ccc(S(=O)(=O)N(C)C)cc32)CC1,21.1%,-12.9%
COC(=O)[C@@H]1C[C@@H](NC(=O)c2cccc3c(C)c(C)[nH]c23)CN1Cc1cccc2ccccc12,3.55µM*,1.78µM*
O=C(CSc1ccncc1)NCC1Cc2cccc(-c3cncnc3)c2O1 (stereo not drawn),-9.6%,0.4%
O=S(=O)(c1cccc2c(Cl)cccc12)N1CCCNCC1,?,8.91µM*
C=CCNC1=C2C[C@@H](C)C[C@H](OC)[C@H](O)[C@@H](C)/C=C(\C)[C@H](OC(N)=O)[C@@H](OC)/C=C/C=C(\C)C(=O)NC(=CC1=O)C2=O,2.24µM*,1.78µM*
CC(C)(C)NC[C@H](O)COc1cccc2[nH]c(C#N)cc12,-3.1%,-12.9%
O=P(O)(O)O,35.5µM*,6.31µM*
CCc1nn2ncccc2c1-c1ccnc(NC2CC2)n1,.,-14.3%
CN1C2CCC1CC(OC(=O)C(O)c1ccccc1)C2 (stereo not drawn),-0.9%,0.7%
CN1CCN(CCCN2c3ccccc3Sc3ccc(S(=O)(=O)N(C)C)cc32)CC1,-12.9%[17.8 µM],?
CC(C)CN1Cc2cc(Br)ccc2Oc2ccc(Cl)cc2S1(=O)=O,-9.6%,?
Oc1ccc(Cl)c2cccnc12,-0.9%,12.7%
Oc1cc(-c2nc3ccccc3s2)cc2c1OCCN(Cc1cccn1-c1nccs1)C2,-23.4%,-8.6%
CC1=C(C(=O)O)N2C(=O)C(NC(=O)C(N)c3ccccc3)C2SC1 (stereo not drawn),1.3%,2.7%
CC(C)NC[C@H](O)COc1cccc2ccccc12,-7.5%,15.8µM*!
Cc1oc(-c2ccccc2NC(=O)c2ccsc2)nc1CN(C)CC1CC=CCC1 (stereo not drawn),2.4%,-5.3%
C(=C\c1nc(-c2ccccc2)oc1Nc1ccc2ccccc2c1)/c1ccccc1,6.5%,29.1%
CN(C)c1ccc(-c2nc(NC3CCNCC3)c3ccccc3n2)cc1,-27.8%,14.1µM*
CCCN(CCC)Cc1cc(=O)oc2cc(C)c(C)cc12,-8.5%,?
CSc1ccc2c(c1)C(N1CCN(C)CC1)Cc1ccccc1S2 (stereo not drawn),22.4µM*!,6.31µM*
C[C@@H]1[C@@H]2Cc3ccc(O)cc3[C@@]1(C)CCN2CCc1ccccc1,?,20µM*
c1ccc(COC[C@@H]2CO2)cc1,-2.1%,10.4%
CC[C@H](C)[C@@H](NC(=O)O[C@@H]1C(=O)c2ccc(OC)cc2O[C@H]1c1ccc2c(c1)OCO2)C(=O)OC,0.3%,-22.0%
C=CCOC(=O)N[C@@H](c1ccccc1)[C@@H](C)[N+](=O)[O-],-2.3%,5.7%
SMILES,Lassa entry,Marburg entry
C[C@]12CC[C@@H]3c4ccc(O)cc4CC[C@H]3[C@@H]1CC[C@@H]2OC(=O)CCC1CCCC1,28.2µM*!,19.7%
COc1ccc([C@@H]2Sc3ccccc3N(CCN(C)C)C(=O)[C@@H]2OC(C)=O)cc1,4.47µM*,28.2µM*
NCCCC[C@H](NC(=O)[C@@H]1CCCN1C(=O)[C@@H]1CSSC[C@H](N)C(=O)N[C@@H](Cc2ccc(O)cc2)C(=O)N[C@@H](Cc2ccccc2)C(=O)N[C@@H](CCC(N)=O)C(=O)N[C@@H](CC(N)=O)C(=O)N1)C(=O)NCC(N)=O,-3.3%,8.2%
C=CC1CC2C=CCOP(=S)(O1)O2 (stereo not drawn),28.6%,-22.6%
O=C(O)Cc1ccc(CCNS(=O)(=O)c2ccc(Cl)cc2)cc1,4.4%,8.8%
C[C@]12CC[C@@H]3c4ccc(O)cc4CC[C@H]3[C@@H]1CCC2=O,31.6µM*!,16.5%
CCCCC/C(C=O)=C\c1ccccc1,-22.3%,-2.7%
FC(F)(F)c1cc(NC(=S)NC(c2ccccc2)c2ccccc2)cc(C(F)(F)F)c1,-43.6%,?
Cc1ccc2c(-c3ccnc(Nc4ccccc4)n3)c(-c3ccc(F)cc3)nn2n1,?,3.53µM*
Cc1cc(/C=C/c2ccc3cc(N(C)C)ccc3[n+]2C)c(C)n1-c1ccccc1,10µM*,?
O=P(O)(O)OC(Cn1cncn1)(Cn1cncn1)c1ccc(F)cc1F,-11.5%,1.5%
COc1cc(/C=C/C(=O)N2CCC=CC2=O)cc(OC)c1OC,?,10µM*
CC[n+]1c(-c2ccccc2)c2cc(N)ccc2c2ccc(N)cc21,?,8.91µM*
CC/C(=C(/CC)c1ccc(OP(=O)(O)O)cc1)c1ccc(OP(=O)(O)O)cc1,-13.8%,8.0%
COC(=O)CC=C[C@@H](C)[C@@H](C=NOC[C@@H](C)[C@H](OCc1ccccc1)C(C)C)NS(=O)(=O)c1ccc(C)cc1,.,-14.2%[8.59 µM]
CCC(=O)O[C@@H]1CC(=O)O[C@H](C)C/C=C/C=C/[C@H](O)[C@H](C)C[C@H](CC=O)[C@H](O[C@@H]2O[C@H](C)[C@@H](O[C@H]3C[C@@](C)(O)[C@@H](OC(=O)CC)[C@H](C)O3)[C@H](N(C)C)[C@H]2O)[C@H]1OC,-1.9%[17.8 µM],12.9%[17.8 µM]
CC[n+]1c(/C=C/N(C)c2ccccc2)n(-c2ccccc2)c2ccc(-c3nc4ccccc4s3)cc21,3.16µM*,2µM*
CO[C@@H](CCOCc1ccccc1)C[C@H]1O[C@H](C(=O)OC(C)C)C=C[C@@H]1C,1.6%,15.4%
C=CCOC(=O)C(C(C)=O)[C@@H](NC(=O)OC)c1cccc(C(F)(F)F)c1 (stereo partly drawn),1.0%[8.59 µM],4.2%[8.59 µM]
CN(C)CCCn1c(-c2nonc2N)nc2cnccc21,-11.8%,?
CC(C)(C)NC[C@@H](O)COc1cccc2[nH]c(C#N)cc12,-3.5%,2.0%
CC(=O)OC[C@@]1(O)C[C@@]23CC[C@@H]4c5ccoc5CC[C@@]4(C)[C@@H]2CCC1C3,4.0%,15.3%
CCCS(=O)(=O)NCc1c(C)ncc2c1CCN(C(=O)/C=C/c1ccc(F)cc1F)C2,-3.7%,-25.3%
Fc1ccc(-c2ncn(C3CCNCC3)c2-c2ccnc(Oc3ccc4c(c3)OCO4)n2)cc1,?,6.28µM*

# Screening data deposited in PubChem by National Center for Advancing Translational Sciences (NCATS).
